Data from PubChem BioAssay AID1508622 (National Center for Advancing Translational Sciences (NCATS), 2021).
Calls of active or inactive are those of the source. The call rests on the fitted dose curve; in most records, active means well fitted activation curve with a large enough effect; inconclusive means small, poorly fitted or top-dose-only effect; inactive means no such curve, though single readings can be large or run the other way.

Assay: Confirmatory qHTS for Identification of Small Molecule Activators of Huntingtin-Antisense Promoter Activity
Settings: HEK293 HTT-AS promoter firefly luciferase reporter, 24 h; series mostly up to 57.5 µM
Procedure, shortened: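 Plated reporter HEK293 cells (24 h) received library compounds at up to 57.5 uM final or 50 uM PTC124, incubated 24 h at 37C; firefly luciferase luminescence was then recorded with Dual-Glo reagent.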

Potency, inactive:
CCOc1ccc(OC(=O)c2c(-c3ccccc3Cl)noc2C)cc1
Cc1ccc(C(=O)N2CCc3cc(CNC(=O)CSc4ccccc4)ccc32)cc1
CCN(C(=O)CSc1nc(-c2ccccc2)no1)c1cccc(C)c1
O=C(C1CCC1)N1CCCc2cc(S(=O)(=O)N3CCN(c4ccccc4)CC3)ccc21
CCCSCCCNC(=O)c1cc2n(n1)CCCN(Cc1ccc(C)cc1)C2=O
O=C(CN1C(=O)C2(SCC(=O)N2c2ccc(F)c(F)c2)c2ccccc21)Nc1cccc(Cl)c1 (stereo not drawn)
Cc1ccc2onc(CC(=O)Nc3cccc(C(F)(F)F)c3)c2c1
CCS(=O)(=O)c1oc(-c2ccc(F)cc2)nc1S(=O)(=O)c1ccc(Br)cc1
CCN(CC)CCNC(=O)c1c(C)[nH]c(C=C2C(=O)Nc3ccc(F)cc32)c1C
CCn1cc(C(=O)N2CCN(c3ccc(C)cc3)C(C)C2)c(=O)c2cc(S(=O)(=O)N3CCCC3)ccc21 (stereo not drawn)
CCc1ccc(OC(C)C(=O)N2CCC(c3nc4ccccc4s3)CC2)cc1 (stereo not drawn)
COc1cc2c(cc1OC)C(COc1ccc(C(C)C)cc1)N(C(=O)COc1ccccc1)CC2 (stereo not drawn)
CCOc1ccc(C(=O)N(Cc2cc(OC)c(OC)c(OC)c2)c2ccccn2)cc1
CCc1ccc(OCC(=O)NCC(c2ccc(Cl)cc2)N2CCOCC2)cc1 (stereo not drawn)
COc1ccc(-c2cc(C(=O)N3CCN(c4ccccc4OC)CC3)c3cc(C(C)C)ccc3n2)cc1
CCc1ccc(NC(=O)C2CCCN(S(=O)(=O)c3cccc4nsnc34)C2)cc1 (stereo not drawn)
Cc1ccc(-c2nc(S(=O)(=O)c3ccccc3)c(SCC(=O)NC3CCCCC3)o2)cc1
CCC1CCCCN1C(=O)CSc1nc(-c2ccc(OC)c(OC)c2)cc(C(F)(F)F)n1 (stereo not drawn)
COc1ccc(C(=O)Nc2ccc(-c3cc4ccccc4oc3=O)c(C)c2)cc1Br
COc1ccc(NC(=O)CN2C(=O)C(C)(C)c3ccccc32)cc1Cl
CCc1ccc(NC(=O)c2ccc(F)c(S(=O)(=O)NCCc3ccc(OC)c(OC)c3)c2)cc1
CC1Cc2cc(S(=O)(=O)N(Cc3ccccc3)C(C)C)ccc2N1C(=O)C1CCC1 (stereo not drawn)
Cc1ccc(-c2c(C)n3c4c(=O)n(C)c(=O)n(C)c4nc3n2CCO)cc1
Cc1oc(-c2ccc(C(=O)NCc3ccc(Cl)cc3)cc2)nc1CS(=O)(=O)c1ccccc1
O=C(NCC(c1ccccc1)c1ccccc1)c1nn(-c2ccccc2F)nc1CO
COC(=O)C1=C(C)NC(C)=C(C(=O)OCC(C)=O)C1c1ccccc1[N+](=O)[O-] (stereo not drawn)
CC(C)c1ccc(CNC(=O)c2ccc(N3CCCC3)c(NC(=O)NCc3ccccc3)c2)cc1
CCOc1ccc(CNC(=O)c2ccc(Sc3ccc(Cl)cc3)c(NC(C)=O)c2)cc1OC
CCCCCNS(=O)(=O)c1ccc(N2CCCCS2(=O)=O)cc1
CCS(=O)(=O)c1ncc(Cl)c(C(=O)N(Cc2ccccc2)c2ccc(OC)cc2)n1
O=C(C1CCC(CNS(=O)(=O)c2cccs2)CC1)N1CCN(c2ccc(Cl)cc2)CC1 (stereo not drawn)
O=S(=O)(Nc1ccc(OC(F)(F)F)cc1)c1ccc(N2CCCCS2(=O)=O)cc1
Cc1ccc(CCNC(=O)C(C)n2nc(C)c3c(C)n(-c4ccc(C)cc4)nc3c2=O)cc1 (stereo not drawn)
CC1=C(C(=O)OCc2ccc(C)cc2)C(c2ccccc2Cl)CC(=O)N1 (stereo not drawn)
Cc1cccc(C(=O)Nc2nc(-c3nnn(-c4cc(F)ccc4F)c3C)ns2)c1
COc1ccccc1NC(=O)CN1C(=O)C(C)(C)c2ccccc21
CC(=O)c1c(C)oc2ccc(N(C(=O)c3ccncc3)S(=O)(=O)c3ccc(F)cc3C)cc12
COc1cccc(CNC(=O)Cn2c(=O)oc3cc(S(=O)(=O)N4CCC(C)CC4)ccc32)c1
